From PubChem
Rv3671c protease = inhibits the M. tuberculosis serine protease Rv3671c | inhibition, % at 5.96 µM | actives 0.048% (n = 320,000); in the data active = inhibition above about 38%;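 note: extracellular domain of Rv3671c used as enzyme; 0% = enzyme with DMSO and 100% = no enzyme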
GDH-TPI counter-1 = inhibits GDH-TPI coupling enzymes, artifact for Mtb FBA screen | GDH-TPI coupled enzyme counterscreen, NADH absorbance | inhibition, % at 4.8 µM | actives 1.2% (n = 360,000) | AID 588335; in the data active = inhibition above about 30%;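 note: 0% = DMSO wells and 100% = wells lacking the enzyme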
RecA intein inh = inhibitors of M. tuberculosis RecA intein splicing | P9WHJ3 | actives 0.75% (n = 290,000) | inhibition, % (no concentration beside the values) | cell-free RecA intein splicing, fluorescence; in the data active = inhibition above about 30%;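 note: 0% = vehicle wells and 100% = reference inhibitor control wells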
Target sequence (P9WHJ3 whole entry, looked up): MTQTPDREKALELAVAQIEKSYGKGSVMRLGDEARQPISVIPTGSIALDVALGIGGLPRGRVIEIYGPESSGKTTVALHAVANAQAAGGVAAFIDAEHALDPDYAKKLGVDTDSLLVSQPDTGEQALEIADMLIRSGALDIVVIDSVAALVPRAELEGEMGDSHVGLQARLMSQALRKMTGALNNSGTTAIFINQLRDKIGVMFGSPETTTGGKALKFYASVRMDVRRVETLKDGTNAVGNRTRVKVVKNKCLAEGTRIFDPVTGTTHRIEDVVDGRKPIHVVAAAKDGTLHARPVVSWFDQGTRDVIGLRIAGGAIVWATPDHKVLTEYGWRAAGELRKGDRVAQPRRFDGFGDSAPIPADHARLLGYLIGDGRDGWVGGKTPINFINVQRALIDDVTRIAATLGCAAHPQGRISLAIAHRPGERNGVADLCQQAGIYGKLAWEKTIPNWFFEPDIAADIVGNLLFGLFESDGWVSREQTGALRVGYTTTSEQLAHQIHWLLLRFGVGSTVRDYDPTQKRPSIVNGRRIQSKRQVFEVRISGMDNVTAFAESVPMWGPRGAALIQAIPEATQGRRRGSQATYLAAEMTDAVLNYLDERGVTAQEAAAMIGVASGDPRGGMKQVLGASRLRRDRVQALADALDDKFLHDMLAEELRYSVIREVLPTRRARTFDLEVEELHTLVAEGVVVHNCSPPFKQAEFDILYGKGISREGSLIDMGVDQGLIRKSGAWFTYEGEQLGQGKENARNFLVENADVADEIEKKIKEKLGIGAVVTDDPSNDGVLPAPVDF
UGM FP inh = blocks M. tuberculosis UGM enzyme. AID 504406. actives 0.06% (n = 320,000). inhibition, % at 10 µM. purified UGM, fluorescence polarization probe displacement; in the data active = inhibition above about 10%, passing the limit was not always enough
FBA Mtb inh = Mtb fructose-bisphosphate aldolase inhibition; P9WQA3; purified M. tuberculosis FBA, fluorescence read-out; inhibition, % at 1 µM; actives 2.3% (n = 360,000);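 note: 0% = vehicle and 100% = reference inhibitor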
Vc quorum ag = quorum light induction in luxS cqsA deficient V. cholerae; V. cholerae BH1578 lux reporter, luminescence, 6 h; activation, % at 18.7 µM; actives 0.16% (n = 350,000); in the data active = activation mostly above about 9.7%, no sharp cut-off
Mtb FBA confirm = confirmation of M. tuberculosis fructose-bisphosphate aldolase inhibitors; AID 651616; purified M. tuberculosis FBA, fluorescence read-out; shares compounds with FBA Mtb inh; inhibition, % at 1 µM; actives 78% (n = 5,600);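 note: 0% = vehicle wells and 100% = reference inhibitor wells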
GDH-TPI counter-2 = inhibits GDH-TPI coupling enzymes, flagging Mtb FBA hits | shares compounds with FBA Mtb inh | GDH-TPI coupled enzyme counterscreen, fluorescence | inhibition, % at 1 µM | actives 81% (n = 5,600) | AID 652141; in the data active = inhibition above about 10%
Starred values were filed as active, the others as inactive; i = inactive; nt = no result given; + = active, no number. Shown are actives, neighbours in structure and some others; about 4.1% of the full set was active somewhere. Cut-off read from the data, not from the text of the source, unless noted: active = inhibition above about 27%; inactive = the rest.

SMILES | Rv3671c protease | GDH-TPI counter-1 | RecA intein inh | UGM FP inh | FBA Mtb inh | Vc quorum ag | Mtb FBA confirm | GDH-TPI counter-2
C[C@H](CO)N1C[C@H](C)[C@@H](CN(C)S(=O)(=O)c2ccc(C#N)cc2)OCc2cnnn2CCCC1=O | nt | 0 | nt | nt | 1 | 0 | nt | nt
COc1ccccc1C(=O)COC(=O)c1nc2nc(C)cc(C)n2n1 | 6 | 7 | -6 | -3 | 2 | -1 | nt | nt
Cc1ccc2[nH]c(C(=O)NCCN3CCCC3)cc2c1 | -4 | 10 | -2 | 0 | 41* | -2 | 76* | 63*
COc1cc(C2c3c([nH]c(=O)[nH]c3=O)Nc3ccc4ccccc4c32)cc(OC)c1OC (stereo unspecified) | 18 | 0 | 5 | 0 | 34* | 0 | 90* | 75*
Cc1ccc(NC(=O)c2cc(S(=O)(=O)N3CCCCC3)ccc2N2CCOCC2)c(C)c1 | nt | 5 | nt | nt | -2 | i | nt | nt
CCOC(=O)N1CCN(CC(=O)Nc2c(C(=O)OC)[nH]c3ccc(Cl)cc23)CC1 | -3 | 5 | 3 | -1 | 17 | i | nt | nt
O=C(COc1ccc2c3c(c(=O)oc2c1)CCCC3)NCc1ccccn1 | 6 | 9 | -2 | -2 | 86* | i | + | +
COC(=O)CSc1nc(N)c2c3c(sc2n1)CCCC3 | 3 | 0 | -3 | 0 | 4 | nt | nt | nt
O=C(Nc1nccs1)c1ccc(-c2ccc(F)cc2)o1 | -11 | 18 | 0 | -1 | 4 | -1 | nt | nt
CCOc1ccc(/C=N/n2c(C3CCCCC3)n[nH]c2=S)cc1 | 6 | 10 | 2 | 0 | 0 | i | nt | nt
COc1ccc(-c2nc3ccc(C)cn3c2NCc2ccc3c(c2)OCO3)cc1 | 0 | 6 | -9 | -1 | 9 | 0 | nt | nt
O=C(Nc1ccc(-c2nc3ncccc3o2)cc1)c1ccco1 | -15 | 45* | 0 | 2 | 27* | 0 | 58* | 50*
CNC(=O)c1cccn(Cc2cc(C(F)(F)F)cc(C(F)(F)F)c2)c1=O | 11 | 15 | 2 | 0 | 16 | 0 | nt | nt
CCOC(=O)C(Cc1ccccc1)NC(=O)CCc1nnc2ccc(N3CCCC3)nn12 (stereo unspecified) | 1 | 1 | -2 | -3 | 2 | -1 | nt | nt
O=C1c2ccccc2NC(c2ccccc2)N1Cc1ccccc1 (stereo unspecified) | 4 | -8 | 6 | 4 | 63* | i | 39* | 15*
O=C(NNC(=O)C12CC3CC(CC(Cl)(C3)C1)C2)c1ccncc1 | 2 | 0 | 0 | nt | 3 | i | nt | nt
O=c1cc(-c2ccco2)oc2ccc(Cl)cc12 | nt | 12 | 1 | nt | 21 | i | nt | nt
O=C(NCC(F)(F)F)Nc1ccccn1 | -3 | -8 | -4 | -2 | 2 | 2 | nt | nt
CCCc1cc(=O)oc2cc(OCC(=O)NCCCN3CCOCC3)c(Cl)cc12 | 3 | 20 | -7 | -1 | 12 | 0 | nt | nt
CCc1ccc(-c2csc(NC(=O)C3=COCCO3)n2)cc1 | -19 | 10 | nt | 3 | -1 | 6 | nt | nt
Cn1c(NCCO)nc2c(c1=O)C1(CCCCC1)Cc1ccccc1-2 | -3 | 1 | 5 | 0 | 70* | nt | + | +
Cc1cc(OCC(=O)N2CCC(C(=O)O)CC2)c2c(C)c(C)c(=O)oc2c1 | 1 | 9 | -2 | -2 | 87* | 0 | -5 | -6
Cc1cc(SCC2=NNC(=O)C2)c(Cl)cc1Cl | -26 | 6 | nt | -3 | -1 | -2 | nt | nt
NS(=O)(=O)c1ccc(NC(=O)CN(C(=O)C(F)(F)F)C2CCCC2)cc1 | nt | 9 | nt | nt | 2 | -1 | nt | nt
O=C1c2ccccc2[C@@H]2C[C@@H](O)[C@H](Nc3cccc(Cl)n3)CCN12 | nt | 7 | nt | nt | -2 | 2 | nt | nt
SMILES | Rv3671c protease | GDH-TPI counter-1 | RecA intein inh | UGM FP inh | FBA Mtb inh | Vc quorum ag | Mtb FBA confirm | GDH-TPI counter-2
Cc1cc(=O)oc2c(C)c(OCC(=O)N3CCN(C(=O)C4COc5ccccc5O4)CC3)ccc12 (stereo unspecified) | -7 | 17 | -1 | 1 | 32* | i | 136* | 118*
Cc1cccc(NC(=S)N(CCCN(C)C)Cc2cc3cc4c(cc3[nH]c2=O)OCO4)c1 | -2 | 16 | -1 | 0 | 27* | 0 | 8 | -4
CCn1c(=N)c(S(=O)(=O)c2ccc(C)cc2)cc2c(=O)n3ccccc3nc21 | 4 | nt | -64 | -1 | nt | nt | nt | nt
CCC(=O)N/C(N)=N/c1nc(C)c2cc(OC)ccc2n1 | -7 | 6 | -5 | -2 | 40* | -5 | + | +
Cc1ccc(-n2c(=O)[nH]c3ccccc3c2=O)cc1[N+](=O)[O-] | nt | nt | nt | nt | 0 | nt | nt | nt
Cc1c(OCC(=O)N(C)C)ccc2c3c(c(=O)oc12)CCCCC3 | -22 | 16 | -2 | 2 | 88* | i | 1 | -4
CCCCc1nc(N2CCOCC2)c(C#N)c2c1COC(C)(C)C2 | -9 | 6 | 7 | -1 | 35* | 1 | -3 | -6
Cc1cc2nc(-c3ccc(SCC(=O)N4CCOCC4)nc3)[nH]c2cc1C | -10 | 31* | -6 | -3 | 54* | i | 57* | 50*
O=S(=O)(Nc1cccc(-c2cn3cccnc3n2)c1)c1ccc(F)cc1 | 4 | 27 | 2 | -1 | 38* | 0 | 83* | 81*
Nc1cccc(-c2nc3ncccc3o2)c1 | 2 | 10 | 1 | -1 | 2 | 4 | nt | nt
C=CCOC(=O)Nc1c(C(=O)OC)[nH]c2ccc(Cl)cc12 | -1 | 17 | 3 | 0 | 40* | i | 0 | -3
N#Cc1nc(-c2ccc(Cl)cc2)oc1NCCc1ccccn1 | -8 | 31* | 2 | 1 | 28* | i | 88* | 82*
CCC1CCCCN1Cc1c(O)ccc2c(=O)c(-c3ccccc3)coc12 (stereo unspecified) | -12 | 21 | 0 | 1 | 54* | -1 | 41* | 32*
CCc1cc(=O)oc2cc(OCC(=O)N3CCC(C(=O)O)CC3)ccc12 | 5 | 6 | -2 | -2 | 27* | 0 | 74* | 71*
COCCNC(=S)Nc1ccc2nc(N3CCOCC3)cc(C)c2c1 | 3 | 8 | -5 | -1 | 51* | -1 | 0 | -3
O=C(O)c1cc(O)ccc1O | nt | 4 | nt | nt | 87* | 0 | 4 | -5
O=C(c1ccco1)N1N=C(c2cccs2)CC1c1ccc(F)cc1 (stereo unspecified) | -5 | 21 | 13 | 2 | 1 | -1 | nt | nt
CN=c1scc(C)n1/N=C/c1cc(Br)c(O)c(Br)c1 | -1 | 7 | -4 | 2 | -4 | -3 | nt | nt
